A549 tox – kills or reduces viability of A549 cells in Nrf2 counter-screen; A549 ARE-Fluc cells, CellTiter-Fluor viability, 18-24 h; Potency, µM (titrated, usually from 46 µM), for the others: at the highest dose activity change, negative = cytotoxicity, most hits filed as inhibitors; hit rate 0.16% among 390,000; further: on the % scale 0 is the no-effect control and ±100 the full control effect
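A549 ARE_Fluc cells in 5% FBS OPTI-MEM were exposed to compounds in concentration-response for 18-24 h at 37 deg C. Viability was read by CellTiter-Fluor fluorescence (Ex 405/Em 525) after 30 min, before the luciferase read.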
TGFb inhibitor – inhibitors of TGF-b signaling; Potency, µM (highest dose often 46.1 µM), without a hit: top-dose activity, negative = inhibition, most hits filed as inhibitors; hit rate 1.2% among 410,000; AID 588855; HepG2 CAGA-GFP TGF-b/SMAD3 reporter, GFP fluorescence, 18 h; TGF-beta stimulated, 500 pg/mL final; further: on the % scale 0 is the no-effect control and ±100 the full control effect; nearly all actives have a fitted effect of over 65% in size
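TGF-beta reporter screen: HEPG2 CAGA-GFP, 1% FBS, 500 pg/mL TGF-beta final, 18 h; per-cell GFP summed per well; curves fitted and categorized by class.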
S2 tox – reduces viability in counter-screen for ATXN expression inhibitors; S2 cells (HEK-293 line with an ATXN2-luciferase reporter) viability, CellTiter-Fluor protease fluorescence, 24 h; Potency, µM (doses to about 56.7 µM), most hits filed as cytotoxic; hit rate 0.49% among 400,000; further: nearly all actives have a fitted effect of over 40% in size
Nrf2 inh – Nrf2 pathway inhibition; A549 ARE-Fluc reporter, luciferase luminescence, 18-24 h; Potency, µM (series often up to 46 µM), for inactives: at the highest dose activity change, negative = inhibition, usual class: inhibitors; hit rate 2.1% among 360,000; further: on the % scale 0 is the no-effect control and ±100 the full control effect; nearly all actives have a fitted effect of over 60% in size
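Concentration-response testing used A549 ARE_Fluc cells at 5000 cells/well. Following an 18-24 h compound incubation, viability was read by fluorescence (Ex 405/Em 525) and luciferase output by luminescence.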
ATXN2 expr inh – inhibitors of ATXN2 expression. HEK-293 ATXN2-luciferase reporter, luminescence, 24 h. hit rate 0.72% among 360,000. Potency, µM (titrated, usually from 57 µM), inactives show top-dose activity change, negative = inhibition, most hits filed as inhibitors. AID 1745845; further: on the % scale 0 is the no-effect control and ±100 the full control effect; nearly all actives have a fitted effect of over 55% in size
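ATXN2-luciferase reporter cells (luciferase flanked by upstream and downstream ATXN2 gene portions) were treated 24 h at 37 °C with compounds at up to 57 uM. SteadyGlo luminescence gave expression; GF-AFC fluorescence gave viability.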
HepG2 viability – kills HepG2 cells in TGF-b inhibitor counter-screen; Potency, µM (highest dose often 46.1 µM), for the others: at the highest dose activity change, negative = cytotoxicity, hits mostly cytotoxic; HepG2 CAGA-GFP viability, ATP luminescence, 18 h; AID 588856; hit rate 0.76% among 410,000
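HepG2 CAGA-GFP cells (1000/well, DMEM with 1% FBS) received compound, then TGF-beta at 500 pg/mL final, and were incubated 18 hours at 37 degrees C. Viability was read by CellTiter-Glo luminescence. Media-only wells were set as complete cell-killing and DMSO as no toxicity.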
* marks the source's active call; other numbers are inactive results; i = inactive; u = inconclusive; x = no result shown; [ ] = dose if it differs, or a comment. Only some compounds are listed: those with a hit (about 3.8% of all), similar ones and a draw of the others. The call rests on the fitted dose curve; in most records, active means well fitted curve in the direction sought with a large enough effect; inconclusive means small, poorly fitted or top-dose-only effect, or another doubt; inactive means no such curve, though single readings can be large; an effect the other way counts as inactive or inconclusive. Potency means the concentration at half of the fitted maximal effect.

SMILES | A549 tox | TGFb inhibitor | S2 tox | Nrf2 inh | ATXN2 expr inh | HepG2 viability
COc1ccc(-c2c(C3C4C=CCC(C)C4C(=O)N3Cc3ccccc3)ccc3ccccc23)cc1OC (stereo unspecified) | -15% | u | x | 21µM* | x | -18%
CCN(CC)c1nc2c(S(=O)(=O)c3ccc(C)cc3)nnn2c2ccsc12 | 3% | 14% | x | 0% | x | -44%
Cc1cc(Br)ccc1NC(=O)COC(=O)c1ccccc1OCC(N)=O | x | -10% | x | x | x | -8%
O=C(CC1OCC2CCCN2C1=O)Nc1ccc([N+](=O)[O-])cc1 (stereo unspecified) | 0% | 5% | u | 1% | -3% | -1%
CN(C)C(=O)CCc1ccc2c3c([nH]c2c1)[C@]1(CCC2CCCC2)[C@@H](C(=O)N2CCOCC2)C[C@H](CC(=O)NCCc2ccccn2)C(=O)N1CC3 | -4% | u | i | 0% | 7% | 10%
CCS(=O)(=O)c1oc(-c2ccc(F)cc2)nc1S(=O)(=O)c1ccc(Br)cc1 | u | 2.8µM* | x | u | x | 3.5µM*
CCN(Cc1ccccc1)C(=O)c1ccc(NC(=O)c2ccc(OC)cc2)cc1 | -15% | -15% | i | 23µM* | -15% | -21%
CSc1ccccc1C(=O)N1CCc2ccc(NC(=O)c3ccccn3)cc2C1 | x | -10% | u | x | x | 10µM*
CC1CCN(S(=O)(=O)c2cc(C(=O)N3CCN(c4ccccc4)CC3)ccc2Br)CC1 | x | -16% | i | x | x | -13%
COc1ccccc1NC(=O)C(=O)N1N=C(C(C)C)CC1(O)C(F)(F)F (stereo unspecified) | -21% | -1% | u | 23µM* | -14% | -11%
NS(=O)(=O)c1ccc(CCN2C(=O)/C(=C\c3ccc(Cl)cc3)SC2=S)cc1 | u | -15% | x | u | 25µM* | 1%
O=C1c2ccc3c4c(ccc(c24)C(=O)N1c1cccc(O)c1)CC3 | 4% | -8% | i | 1% | -13% | -7%
CCC1NC(=O)c2cc3ccccc3cc2-n2c1nc1cc(OC)c(OC)cc1c2=O (stereo unspecified) | x | 10% | u | x | -19% | 16%
O=C(NC1CCCC1)c1cnn(-c2ccc(F)cc2F)c1C1CCNCC1 | -2% | 18% | i | u | 11% | -9%
C=C(C)COc1ccc(-c2n[nH]c(C)c2-c2ccc(Br)cc2)c(O)c1 | -10% | 13µM* | x | -10% | -23% | 14µM*
CCC(CO)Oc1cc(NCc2cccnc2)c2ncn(C(C)C)c2c1 (stereo unspecified) | -15% | 0% | i | -10% | -7% | -7%
COCCCNC(=O)CC1C[C@H](C(=O)N2CCCCC2)[C@@]2(CCc3ccccc3)c3[nH]c4ccc(OC)cc4c3CCN2C1=O (stereo partly specified) | -10% | -26% | i | -20% | 10% | 7%
Cc1ccc(OCC(=O)N(Cc2nc(-c3ccccc3)no2)C(C)C)cc1C | 2% | u | i | x | -9% | -29%
CN1/C(=C\C=O)C(C)(C)c2ccccc21 | 2% | -4% | i | -26% | -27% | -10%
CCOc1cc(C(c2c(C)[nH]n(-c3ccccc3)c2=O)c2c(C)[nH]n(-c3ccccc3)c2=O)ccc1O | -7% | 11µM* | x | 6% | u | 8.9µM*
CCc1ccccc1Nc1nn2c(=O)c3ccc(C(=O)NCCCOC(C)C)cc3nc2s1 | 5% | 0% | x | x | x | -4%
CC1=C(C(=O)Nc2ccc(C)cc2C)C(c2ccc(O)cc2)n2nnnc2N1 (stereo unspecified) | 0% | 8% | i | -3% | -12% | -1%
Cc1nc([N+](=O)[O-])cn1-c1ccc([N+](=O)[O-])cc1 | x | x | i | x | 5% | x
CSc1ncc(CN2CCc3c([nH]c4ccccc34)C2c2cccc(O)c2)cn1 (stereo unspecified) | -3% | 11µM* | i | -7% | -38% | -80%
Cc1c(Cl)ccc2c1NC(=O)[C@]21N[C@@H](Cc2ccccc2)[C@H]2C(=O)N(c3ccc(F)cc3)C(=O)[C@H]21 | -20% | 10µM* | u | u | -16% | -57%
SMILES | A549 tox | TGFb inhibitor | S2 tox | Nrf2 inh | ATXN2 expr inh | HepG2 viability
Cc1ccc([N+](=O)[O-])cc1S(=O)(=O)N(C(=O)c1ccncc1)c1ccc2oc3c(c2c1)CCCC3 | 23% | u | i | 7% | 0% | -15%
COc1ccccc1NC(=O)CN1CCN(CC(=O)Nc2ccc(F)c(F)c2)CC1 | -8% | 6.3µM* | i | x | 6% | -54%
O=C(Cn1c(=O)n(Cc2nc(-c3ccccc3)no2)c(=O)c2ccccc21)Nc1cccc(C(F)(F)F)c1 | -16% | u | x | 16µM* | x | -37%
CC(=O)c1ccc(-c2cccc(-c3nc4ccccn4c3NC3CCCCC3)c2)cc1 | u | u | 16µM* | u | u | -25%
CS(=O)(=O)N(Cc1ccccc1)c1ccc(C(=O)Nc2ccc(Cl)cc2)cc1 | -7% | u | 32µM* | -5% | u | -103%
Cc1[nH]n(-c2ccccc2)c(=O)c1C(c1cc(Cl)ccc1O)c1c(C)[nH]n(-c2ccccc2)c1=O | 2% | 7.9µM* | x | -3% | x | -62%
O=C(N/N=C\c1ccc2c(c1)OCO2)c1ccco1 | -3% | 5% | i | u | 29% | -58%
COCCCNC(=S)N1CCCN(c2nc3cc(C)ccc3cc2C#N)CC1 | -12% | u | i | 16µM* | x | -9%
Cc1ccc(C(C)C)c(OCC(=O)Nc2ccc(S(=O)(=O)Nc3onc(C)c3C)cc2)c1 | -7% | -6% | i | -13% | -7% | -15%
CCN1CCCC1CNC(=O)c1cnn(-c2nccc(-c3cccs3)n2)c1C(C)C (stereo unspecified) | x | x | i | x | x | x
CC1=Nc2cc(C(=O)NCCCOC(C)C)ccc2Sc2ccc(C)cc21 | -12% | u | i | 23µM* | 8% | 1%
O=C(Nc1nc2ccccc2n1Cc1ccccc1)c1ccco1 | -14% | -30% | i | 16µM* | -35% | -19%
CN(C)CCNC(=O)/C(=C/c1ccc(-c2ccc(Cl)cc2Cl)o1)NC(=O)c1ccccc1 | 2% | u | u | -4% | -25% | -105%
c1ccc(CN2CCC3CC2c2c3cccc2N2CCOCC2)cc1 (stereo unspecified) | x | -3% | i | x | 10% | -3%
COc1ccc(CCNC(=S)Nc2ccc(OC)cc2)cc1 | 2% | -20% | i | 7% | 2% | -27%
COc1ccc(-c2n(CC(=O)OC3CC(C)CCC3C(C)C)c3ccccc3[n+]2C)cc1 (stereo unspecified) | u | 5µM* | u | 21µM* | 7.5µM* | 11µM*
C[C@@H]1CN([C@@H](C)CO)S(=O)(=O)c2ccc(C#CC3CCCCC3)cc2O[C@@H]1CN(C)Cc1cccnc1 | x | u | u | x | 28µM* | -104%
CCC[C@H](CN[C@@H](CNC)[C@H](C)O)NCCc1ccc(OC)cc1 | 16% | -2% | i | 8% | -4% | -7%
CCC(C)Sc1cccc(-c2nc3cnccn3c2NC2CCCCC2)c1 (stereo unspecified) | -5% | u | x | u | u | -106%
CC(=O)c1ccc(N=Nc2ccc(C)cc2)cc1 | 3% | -4% | i | u | -38% | -12%
Cc1cccc(N2CCN(C(=O)C3CCCN(S(=O)(=O)c4c(C)noc4C)C3)CC2)c1C (stereo unspecified) | -18% | -23% | i | u | u | -29%

Source: PubChem BioAssay
